Among the data in PubChem BioAssay (NCATS) are max response values, retold here.

Each structure is given as a SMILES string. Several values for one entry are separate records, joined by “and”; a condition that tells them apart may be missing. Equal entries are not always repeated. Results filed as inconclusive are left out. Unmarked numbers belong to inactive results. The call rests on the fitted dose curve; in most records, active means well fitted inhibition curve with a large enough effect in the signal ratio, with a control signal flat (not every such curve was filed as active); inconclusive means small, poorly fitted or top-dose-only effect, or effect the other way, or a change in a side signal; inactive means no such curve, though single readings can be large or run the other way; the % refers to the signal ratio.
On the % scale 0 is the no-effect control and ±100 the full control effect.

For this test, the target named is Retinoic acid receptor RXR-alpha (Homo sapiens) (UniProt P19793). The experiment in a line: qHTS assay for small molecule antagonists of retinoid X receptor alpha signaling (AID 588546). As to conditions: HEK293T RXRa-UAS-bla, beta-lactamase ratio, antagonist mode. The source says: NIH Chemical Genomics Center [NCGC] U.S. Environmental Protection Agency [EPA] National Institutes of Environmental Health Sciences [NIEHS] National Toxicology Program [NTP] NCGC Assay Overview The Retinoid X receptor (RXR), a nuclear hormone receptor is expressed in liver, spleen, placenta, epidermis, central nervous system. These receptors are able to form homo and heterodimers with other nuclear receptors and due to this heterodimerizing ability, RXR functions as master regulators producing diverse physiological effects. Three subtypes of RXR exist; alpha, beta and gamma. Retinoid X receptor alpha (RXR-alpha) has potential roles in metabolic signaling pathways, skin alopecia, dermal cysts, cardiac development, insulin sensitization etc. Therefore screening environmental chemicals on RXR-alpha signaling can be used for the studies focused on such therapeutic applications.
Sequence of Retinoic acid receptor RXR-alpha (Homo sapiens) (P19793 whole entry, looked up): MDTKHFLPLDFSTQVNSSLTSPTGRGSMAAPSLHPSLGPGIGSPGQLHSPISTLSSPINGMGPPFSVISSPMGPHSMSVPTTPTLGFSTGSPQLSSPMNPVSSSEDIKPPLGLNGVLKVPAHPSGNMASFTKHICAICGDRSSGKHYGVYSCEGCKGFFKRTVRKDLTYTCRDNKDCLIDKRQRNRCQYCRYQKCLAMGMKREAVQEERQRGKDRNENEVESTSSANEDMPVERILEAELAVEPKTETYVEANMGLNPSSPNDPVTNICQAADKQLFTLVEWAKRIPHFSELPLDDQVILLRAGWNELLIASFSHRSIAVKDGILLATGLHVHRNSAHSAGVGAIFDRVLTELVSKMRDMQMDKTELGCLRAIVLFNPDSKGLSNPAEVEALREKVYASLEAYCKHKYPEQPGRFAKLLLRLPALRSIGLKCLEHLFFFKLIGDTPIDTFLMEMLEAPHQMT
NCGC Assay Protocol Summary Using a beta-lactamase reporter-gene under control of Retinoid X receptor--alpha (RXR-alpha) response element, a cell-based assay [GeneBLAzer (RXR-alpha -UAS-bla assay developed by Invitrogen] was used to measure RXR-alpha ligands signaling. GeneBLAzer RXR-alpha -UAS-bla HEK293T cells were used with assay medium containing 2% charcoal-stripped FBS. The assay was performed in clear bottom black Greiner 1536-well plates. Library compounds were measured for their ability to inhibit the reporter gene activity. Compounds were screened in a titration series in 1536-well format. The fluorescence intensity (405 nm excitation, 460/530 nm emission) was measured using an EnVision plate reader. Data was normalized relative to 9-cis-retinoic acid control (500 nM, 100%), and DMSO only wells (basal, 0%). Concentration-response titration points for each compound were fitted to the Hill equation yielding concentrations of half-maximal inhibition (IC50) and maximal response (efficacy) values. qHTS protocol for RXR-alpha beta-lactamase assay in antagonist mode [Step] [Parameter] [Value] [Description] 1. Reagent; 5 uL; 2500 cells/well 2. Incubation; 37 C for 4 hrs 3. Compounds; 23 nL; 0.59 nM to 92 uM 4. Controls (DMSO); 23 nL 5. Agonist (Stimulator); 1uL; 9-cis-retinoic acid at 500 nM and 100 nM final concentrations 6. Incubation; 37 C for 18 hrs 7. Detection reagent; 1 uL of CCF4-dye 8. Incubation; RT for 2 hrs 9. Detection; Fluorescence; Envision plate reader
For the compound `COC(=O)C1=C(C)NC(C)=C(C(=O)OC)C1c1ccccc1[N+](=O)[O-]`, the max response was 23.4%.

For the compound `COc1ccccc1O`, the max response is 0.752% and 5.31% and 3.65%.

Consider `COc1ccc(Cl)cc1C(=O)NCCc1ccc(S(=O)(=O)NC(=O)NC2CCCCC2)cc1`, for which the max response is -9.84%.

Regarding `CNC(=O)Oc1ccc2c(c1)[C@]1(C)CCN(C)[C@@H]1N2C`, the max response is 1.77%. For `C[C@]12C[C@H](O)[C@H]3[C@@H](CCC4=CC(=O)CC[C@@]43C)[C@@H]1CC[C@@H]2C(=O)CO`, the max response was 9.95%. For `CC(O)COc1ccccc1` (configuration not stated), the max response was -2.29%.

In the case of `Cc1cccc(Nc2cc(Cl)nc(SCC(=O)O)n2)c1C`, the max response was -6.08%.

For the compound `CC(O)CN(CCN(CC(C)O)CC(C)O)CC(C)O` (configuration not stated), the max response was -14.1%. The same measure for `NC(=O)N/N=C/c1ccc([N+](=O)[O-])o1`: 5.86% and 14.5%; for `O=S(=O)(O)NC1CCCCC1`: 5.18%. On to `O=C1c2c(O)cccc2Cc2cccc(O)c21`, for which the max response was 9.5%. Consider `O=C1O[C@H]([C@@H](O)CO)C(O)=C1O`, for which the max response is 1.04%. Turning to `CC1(C)[C@@H]2CC[C@@]1(C)C(=O)C2`, the max response is 2.47%. On to `NCCNCCNCCN`, for which the max response is 10.1%. As for `[Cl][In]([Cl])[Cl]`, the figure is 17.5%; as for `CCCCC(CC)COC(=O)c1ccccc1O` (configuration not stated), 6.6%; as for `Oc1cccc(O)c1`, 1.73%.

On to `CCOC(=O)c1ccc(O)cc1`, for which the max response is 4.29%. As for `CN(C)CCCN1c2ccccc2Sc2ccc(Cl)cc21`, the figure is -16.5%; as for `CCCc1c(OCCCCc2nn[nH]n2)ccc(C(C)=O)c1O`, 3.05%. The same measure for `C[C@]12CC[C@@H]3c4ccc(O)cc4CC[C@H]3[C@@H]1CCC2=O`: -13%; for `CCCCCCCCCCCCOS(=O)(=O)O`: 6.26% [middle of 4 runs]; for `Nc1ccc(S(=O)(=O)Nc2nccs2)cc1`: 19.3%. As for `CN(C)CCOC(C)(c1ccccc1)c1ccccn1` (configuration not stated), the figure is -25.1%; as for `CCCCOC(=O)c1ccc(O)cc1`, -15.2% and -3.16%. With `CC12CCC(CC1)C(C)(C)O2`, the max response is 10.3%. The same measure for `NCCNCCNCCNCCN`: -26.1%.
